Laboratory results reported in PubChem BioAssay AID1626 (SRMLSC, 2009).
Hit rate of the full screen: of about 220,000 compounds, about 2,000 (0.91%) were called active. Roughly 2% stayed inconclusive and do not appear here. A selection follows. Results with a measured potency or affinity are listed apart. Values without a mark were called inactive. Cut-off read from the data, not from the text of the source: inconclusive = inhibition above about 80% without an active follow-up result; inactive = below that; test concentration not stated here.

Test: M. tuberculosis H37Rv growth inhibitors, H37Rv strain (AID 1626);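 note: bacteria incubated seven days before Alamar blue readout; 0% = bacteria only wells and 100% = bacteria with antibiotic wells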
Settings: stronger effect = higher value, concentration not given here

SMILES	inhibition [%]
O=C(CN(C(=O)c1ccccc1Cl)C1CCCCC1)Nc1ccc(Cl)c([N+](=O)[O-])c1	-3.85
Cc1ccc([N+](=O)[O-])cc1NC(=O)CN(C(=O)c1ccc(Cl)cc1)C1CCCCC1	3.68
Cc1ccccc1NC(=O)C(=O)NCCCN1CCOCC1	-3.37
COc1cc(/C=C/C(=O)c2ccc(C)cc2)ccc1OCC#N	8.8
COc1cc(/C=C/C(=O)c2ccc(O)cc2)ccc1OCC#N	17.5
COc1cccc(C(=O)/C=C/c2ccc(SC)cc2)c1	5.8
COc1cc(/C=C/C(=O)c2ccc(C)c([N+](=O)[O-])c2)cc(OC)c1O	9.83
COc1cccc(OCCNC(=O)c2cccc(OC)c2)c1	4.61
COc1cc(C(=O)O/N=C(\N)c2cccc([N+](=O)[O-])c2)cc(OC)c1OC	-4
O=C(NCCOc1ccccc1)c1cc(C(=O)NCCOc2ccccc2)cc([N+](=O)[O-])c1	15.8
COc1cccc(/C=C/C(=O)c2ccc(C)c([N+](=O)[O-])c2)c1	17.5
CC(=O)c1c(C)[nH]c(C(=O)CSc2nnc(CN3CCCCCC3=O)n2-c2ccccn2)c1C	-2.46
Cc1ccc(C(=O)N(c2ccccc2)C2CC(C)N(C(=O)c3ccco3)c3ccccc32)cc1 (centres undefined)	0.9
CCn1c(SCC(=O)Nc2nccs2)nnc1-c1ccccc1	-4.51
Clc1cc2nc[nH]c2cc1Cl	-8.63
CCCc1cc(=O)[nH]c(SCc2csc(-c3ccccc3)n2)n1	-1.65
Nc1nnc(-c2cccc(F)c2)s1	1
CC1CN(c2ccc(S(=O)(=O)N3CCOCC3)cn2)CC(C)O1 (centres undefined)	-1.99
CC(=O)c1cc(C#N)c(SCc2ccc(F)cc2)nc1C	-3.8
Cc1ccc(S(=O)(=O)CCN2CCC(n3cccc3)CC2)cc1	-2.9
COc1cc(/C=C/C(=O)c2ccccc2O)cc(OC)c1OC	-1.73
COc1cc(/C=C/C(=O)OCC(=O)NC(=O)NC(C)(C)C)ccc1OCC#N	53.3
O=C(/C=C/c1cccc([N+](=O)[O-])c1)Nc1ccc(NC(=O)c2cccs2)cc1	3.17
COc1cc(/C=C/C(=O)OCC(=O)NC(=O)NC(C)C)ccc1OCC#N	11.7
O=C(/C=C/c1cccc([N+](=O)[O-])c1)Nc1cccc(NC(=O)c2cccs2)c1	13.1

SMILES	inhibition [%]
O=C(/C=C/c1ccc(N2CCCCC2)c([N+](=O)[O-])c1)c1ccc(O)cc1	52.4
COc1ccc(Oc2ccc(/C=C/C(=O)c3cccc(OC)c3)cc2[N+](=O)[O-])cc1	4.34
COc1cc(/C=C/C(=O)O)cc(OC)c1OC	-1.87
CCN(C(=O)CSc1nnc(-c2ccc(Cl)cc2)n1C)C1CCS(=O)(=O)C1 (centres undefined)	1.77
O=C(NCc1nnc(SCC(=O)N2CCOCC2)o1)c1cccs1	3.48
COc1ccc(-n2cc(CNCCN3CCOC3=O)c(-c3ccccc3Cl)n2)cc1	2.78
COC(=O)NC(NC(=S)Nc1cccc(C)c1)C(Cl)(Cl)Cl (centres undefined)	-2.36
CN(C)/C=C/C(=O)c1cccc([N+](=O)[O-])c1	6.88
O=C(/C=C/c1ccc([N+](=O)[O-])cc1)NC1CC2CCC1C2 (centres undefined)	73.7
O=C(/C=C/c1ccccc1F)c1ccoc1	2.06
O=C(/C=C/c1ccccc1)NC1CC2CCC1C2 (centres undefined)	0.01
O=c1c2ccccc2ncn1CCOCCOc1cccc(Br)c1	-2.48
CC(C)(C)c1ccc(OCCOc2ccc(C(C)(C)C)cc2NC=O)c(NC=O)c1	7.57
Cc1cc(NC(=O)CSc2ccc(-c3cccc([N+](=O)[O-])c3)nn2)no1	13.3
Cn1c(O)c(N=NC(=O)C2COc3ccccc3O2)c2ccccc21 (centres undefined)	2.52
COc1ccc(Br)cc1CN(C)C(C)C(=O)Nc1cc([N+](=O)[O-])ccc1OC (centres undefined)	6.06
O=Nc1c(O)n(Cc2cccc(Cl)c2)c2ccccc12	-7.32
c1ccc(Cc2nn3c(COc4ccccc4)nnc3s2)cc1	8.35
CSc1nc(C)c(Cc2c(F)cccc2Cl)c(=O)[nH]1	-5.44
C=C(C)C1CC=C(CN2CC(C)OC(C)C2)CC1 (centres undefined)	-0.53
Cc1ccc(NC(=O)CN(C)C(=O)COc2c(Cl)cc(Cl)c3ccc(C)nc23)cc1	5.82
Cc1ccc2c(Cl)cc(Cl)c(OCC(=O)O)c2n1	-9.9
COC(=O)COc1c(Cl)cc(Cl)c2ccc(C)nc12	70.4
Cc1ccc2c(Cl)cc(Cl)c(OCC(=O)N(C(C)C)C(C)C)c2n1	7.37
